Test results: PubChem BioAssay (NCI)
This is part of a sample that, as a whole, favours compounds with a hit. Of some 79,000 tested, about 15% had one in any assay. Rule as the data show it: active = growth inhibition above about 70%; inactive = the rest.

Tests used:
[1] = NCI Yeast Anticancer Drug Screen. Data for the rad50 strain (AID 155);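 also: 0% = growth of vehicle-only cultures of the same strain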; conditions: S. cerevisiae rad50 strain growth inhibition; at 50.0 µM; stronger effect = higher value
Summary of the method: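 Genetically altered yeast (DNA repair pathway); compound treatment; growth inhibition vs vehicle ctrl.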

[2] = NCI Yeast Anticancer Drug Screen. Data for the mec2-1 strain (AID 157); conditions: S. cerevisiae mec2-1 strain, at 50.0 µM, stronger effect = higher value
Summary of the method: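 mec2-1 yeast strain, carrying an alteration in DNA damage repair or cell cycle control, was exposed to compounds; growth inhibition was measured relative to vehicle-treated controls.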

[3] = NCI Yeast Anticancer Drug Screen. Data for the sgs1 mgt1 strain (AID 161);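 also: 0% = growth of cultures given vehicle only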; conditions: S. cerevisiae sgs1 mgt1 strain, at 50.0 µM, stronger effect = higher value
Summary of the method: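 Percent growth inhibition was derived by comparing compound-exposed mutant yeast with vehicle-exposed cultures. The strain carries alterations in DNA damage repair.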

[4] = NCI Yeast Anticancer Drug Screen. Data for the cln2 rad14 strain (AID 165);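 also: 0% = growth equal to vehicle treated cultures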; conditions: S. cerevisiae cln2 rad14 strain, at 50.0 µM, stronger effect = higher value
Summary of the method: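 Yeast carrying cln2 and rad14 alterations (cell cycle control and DNA damage repair) were exposed to compounds. Growth inhibition was measured against vehicle-treated controls.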

[5] = NCI Yeast Anticancer Drug Screen. Data for the bub3 strain (AID 167); conditions: S. cerevisiae bub3 mutant strain, at 50.0 µM, stronger effect = higher value
Summary of the method: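 Yeast carrying a defined mutation is treated with each compound, and growth is compared with that of vehicle-exposed cells to give inhibition.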

[6] = NCI Yeast Anticancer Drug Screen. Data for the mlh1 rad18 strain (AID 175); conditions: S. cerevisiae mlh1 rad18 strain growth inhibition; at 50.0 µM; stronger effect = higher value
Summary of the method: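 Growth inhibition of the yeast strain was measured after compound exposure and expressed relative to vehicle-treated controls. The strain carries defined defects in DNA damage repair.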

Measured: growth inhibition

NC(N)=N/N=C/c1c(Cl)nc2n1CCS2
inactive: [1] -7.35% | [2] -32.2% | [3] -9.5% | [4] 3.5% | [5] 22.4% | [6] -6.8%

COC(=O)c1cc(C(=O)OC)c(C/C(=N/NC(=O)C[N+](C)(C)C)C(=O)Nc2cccc(C(F)(F)F)c2)nc1C/C(=N/NC(=O)C[N+](C)(C)C)C(=O)Nc1cccc(C(F)(F)F)c1
inactive: [1] -14.5% | [2] -1.45% | [3] -11.6% | [4] 17.1% | [5] 11.4% | [6] -2.3%

CCCCC(CC)CC#N (stereo not given)
inactive: [1] 6.15% | [2] -20.1% | [3] 21.1% | [4] 6.05% | [5] -4.35% | [6] 10.7%

O=C(Nc1ncnc2c1ncn2C1OC(COC(=O)c2ccccc2)C(OC(=O)c2ccccc2)C1OC(=O)c1ccccc1)c1ccccc1 (stereo not given)
inactive: [1] 5.15% | [2] 15.6% | [3] -1.25% | [4] 10.8% | [5] 4.05% | [6] 34.6%

CO[Si](C)(C)OC
inactive: [1] -6.65% | [2] -32% | [3] -7.15% | [4] 0.3% | [5] -6.15% | [6] -13.9%

C=CCn1c(C23CC4CC(CC(C4)C2)C3)n[nH]c1=S
inactive: [1] 27.6% | [2] 37.7% | [3] -8.45% | [4] 19.2% | [5] 3.55% | [6] -26.3%

COCCOC(=O)CO
inactive: [1] 4.35% | [2] 3.85% | [3] -4.7% | [4] 2.25% | [5] 7.8% | [6] 5.5%

Cc1cc(C)nc(NS(=O)(=O)c2ccc(Nc3c4ccc(Cl)cc4nc4c(C(=O)NCCN(C)C)cccc34)cc2)n1
inactive: [1] 0% | [2] 13.8% | [3] -5.05% | [4] 1.4% | [5] 30.8% | [6] 6.95%

CCCCSCC(NC(=O)/C=C/c1c(C)[nH]c(=O)[nH]c1=O)C(=O)OC (stereo not given)
inactive: [1] 16.1% | [2] 20.2% | [3] 31.2% | [4] 22.4% | [5] 7.7% | [6] 28.6%

O=C(CSCC(=O)c1ccc([N+](=O)[O-])cc1)c1ccc([N+](=O)[O-])cc1
inactive: [1] -19.4% | [2] -29.6% | [3] 9.85% | [4] -0.65% | [5] -20.1% | [6] -5%

CSC(=O)/C=C1\SS/C(=C\C(=O)SC)S1
inactive: [1] -10% | [2] -10.4% | [3] -13.1% | [4] -5% | [5] -11.2% | [6] -16.1%

O=C1CCCC(=O)c2c(O)ccc(O)c21
inactive: [1] 4.4% | [2] -4.15% | [3] 9.5% | [4] -3.4% | [5] 10.7% | [6] 5.65%

Cc1ccc(S(=O)(=O)CCS(C)(=O)=O)cc1
inactive: [1] -0.5% | [2] 2.2% | [3] 13.2% | [4] 21.8% | [5] -13.7% | [6] -11.2%

C(=C\C1OCCO1)/c1ccccc1
inactive: [1] 14.4% | [2] 0.45% | [3] 7.25% | [4] -2.4% | [5] 18.1% | [6] -3%

OC(CCCCCCCCC(O)CN1CCCCC1)CN1CCCCC1 (stereo not given)
inactive: [1] 3.3% | [2] 25.6% | [3] 5.45% | [4] 11% | [5] 20.6% | [6] 15.1%

OCn1c2ccccc2c2ccccc21
inactive: [1] 19.8% | [2] 0.55% | [3] 33.7% | [4] 20.8% | [5] 35.9% | [6] 19.8%

CCCCCCCOC(C)=O
inactive: [1] 14.8% | [2] -11.8% | [3] 11.3% | [4] -16.2% | [5] -3% | [6] 21.6%

CC(=O)OCCOc1ccc(C(C)(C)C)cc1
inactive: [1] 45% | [2] -18.4% | [3] 9.25% | [4] 32.5% | [5] 11.8% | [6] 15.2%

O=C(O)C(Cc1cccs1)C(=O)OCCc1ccccc1 (stereo not given)
inactive: [1] -4.95% | [2] -6.45% | [3] 1.05% | [4] -10.8% | [5] -13.7% | [6] 21.7%

CC1(C)CCNc2ccccc2S1
inactive: [1] -0.55% | [2] 1.7% | [3] 2.05% | [4] -25.9% | [5] -11.1% | [6] -14.6%

O=C(O)C1C2C=CC(O2)C1C(=O)Nn1cccc1 (stereo not given)
inactive: [1] 6.5% | [2] -7.5% | [3] -17.6% | [4] -12.8% | [5] -16.6% | [6] -6.75%

COc1ccc(CNC(=O)C2C(=O)C(=O)N(Cc3ccc(OC)c(OC)c3)C2=O)cc1OC (stereo not given)
inactive: [1] 20.8% | [2] -5.45% | [3] -0.9% | [4] 17.1% | [5] -1.25% | [6] 14.7%

CCOC(=O)c1cn(CC)c2c(ccc3cnccc32)c1=O
inactive: [1] -3.55% | [2] -18.4% | [3] -18.4% | [4] 29.6% | [5] -11% | [6] 10.2%

O=Cc1ccc(O)c(C(=O)O)c1
inactive: [1] 8.6% | [2] 5.8% | [3] 15.3% | [4] 21.1% | [5] 21.1% | [6] 2%

NC(=S)N/N=C\C(CC(O)C(O)CO)=N\NC(N)=S (stereo not given)
inactive: [1] 4.95% | [2] 6.55% | [3] 4.45% | [4] 8.7% | [5] 12.4% | [6] 10.2%

COC(=O)c1c[nH]c(C=O)c1C
inactive: [1] 15.8% | [2] -0.7% | [3] -6.95% | [4] -67.8% | [5] 8.3% | [6] 8.8%

CC(=O)CCC1(C)CCCC(C)(C)CC1=O (stereo not given)
inactive: [1] -1.3% | [2] 5.15% | [3] 3.75% | [4] -9.55% | [5] -28% | [6] -12.2%

CCOC(=O)c1ccc(NC(=O)c2cnccn2)cc1
inactive: [1] -6.5% | [2] 0.3% | [3] -17.7% | [4] -15.4% | [5] -20.4% | [6] -2%

CNC(=S)N(C)/N=C/c1ccccc1
inactive: [1] 10.3% | [2] 2.4% | [3] -3.75% | [4] -28.9% | [5] -7.15% | [6] 3%

O=C(NN1C(=O)C(Cl)C1c1ccccc1O)c1ccccc1O (stereo not given)
inactive: [1] -5.85% | [2] -26.5% | [3] -15.6% | [4] -15.1% | [5] -16.6% | [6] -29.4%

Cc1cc(N(CCC#N)CCC#N)ccc1N=Nc1cccc(C(=O)O)c1
inactive: [1] -40.4% | [2] -33.8% | [3] -10% | [4] -16.4% | [5] -33.8% | [6] -27.1%

Nc1ccc(C(=O)NCCCC(=O)O)cc1
inactive: [1] -1.85% | [2] 19.2% | [3] -1.75% | [4] 0.85% | [5] -3.75% | [6] -14.6%

COc1ccc(N=Nc2cc(OC)c(N=Nc3c(O)c4ccccc4[nH]c3=O)cc2OC)cc1
inactive: [1] 18.1% | [2] 16.8% | [3] 25.1% | [4] 13.8% | [5] -14.2% | [6] 17.1%

COC1(OC)C(Cl)=C(Cl)C2C1C1(Cl)C(Cl)=C(Cl)C2(Cl)C1(OC)OC (stereo not given)
inactive: [1] 39.9% | [2] 10.1% | [3] 1.7% | [4] 13.6% | [5] 2.2% | [6] 5.3%

CCN(CC)CC1CCCCN1CC(=O)N1c2ccccc2NC(=O)c2ccccc21 (stereo not given)
inactive: [1] -6.85% | [2] -3.25% | [3] 5.25% | [4] -6.1% | [5] -1.9% | [6] 5.95%
